The target in experiment [1] is rat Glutamate Metabotropic Receptor 5 (MGluR5), Grm5 (gene 24418) (UniProt P31424). The experiment in a line: NVS_GPCR_rmMGluR5: NovaScreen (NVS) G Protein-Coupled Receptor Assay for rat Glutamate Metabotropic Receptor 5 (MGluR5) (AID 2283307). Put shortly:
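Rat whole-brain membrane preparation; filter-based radioligand binding read by scintillation counting, 1.5 h after dosing. Single-point screen at 25 uM in duplicate; hits over threshold (e.g. 30% inhibition) retested in concentration-response up to 50 uM; loss of signal vs DMSO.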

Experiment [2] concerns the target human Neonicotinoid receptor (NNR), CHRNA2 (gene 1135) (UniProt Q15822). In words: NVS_LGIC_hNNR_NBungSens: NovaScreen (NVS) Ligand-Gated Ion Channel Assay for human Neonicotinoid receptor (NNR) (AID 2283313). The method, boiled down:
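Radioligand displacement on human neuroblastoma membranes, 2 h, filter-based scintillation counting. Primary screen in duplicate at 25 uM; chemicals passing threshold (e.g. 30% inhibition) run singleton concentration-response to 50 uM; loss of binding fitted versus DMSO.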

Experiment [3] concerns the target rat Vasopressin 1 Receptor (V1), Avpr1a (gene 25107) (UniProt P30560). The experiment in a line: NVS_GPCR_rV1: NovaScreen (NVS) G Protein-Coupled Receptor Assay for rat Vasopressin 1 Receptor (V1) (AID 2283316). How it is done: NVS_GPCR_rV1 is a biochemical, single-readout assay that uses extracted gene-proteins from Rat liver membranes in a tissue-based cell-free assay. Measurements were taken 1.5 hours after chemical dosing in a 48-well plate.NVS_GPCR_rV1 is one of one assay component(s) measured or calculated from the NVS_GPCR_rV1 assay. It is designed to make measurements of radioligand binding, a form of binding reporter, as detected with scintillation counting signals by Filter-based radiodetection technology.Data from the assay component NVS_GPCR_rV1 was analyzed into 1 assay endpoint. This assay endpoint, NVS_GPCR_rV1, was analyzed in the positive analysis fitting direction relative to DMSO as the negative control and baseline of activity. […] Furthermore, this assay endpoint can be referred to as a primary readout, because the performed assay has only produced 1 assay endpoint. […]
Binding assays used specific radioligands (tritiated, iodinated) with non-radioactive competitive displacement ligands in agonist or antagonist protocols (as indicated) and various reference compounds and inhibitors to titrate specific binding to receptors and transporters. Most enzyme assays (CYPs, kinases, phosphatases, proteases, HDACs) used recombinant protein and specific substrates (fluorescence mostly, some colorimetric and radioactive) and inhibitors, followed by a biochemical separation of substrate and product. […]

Results filed as inconclusive are left out. Calls of active or inactive are those of the source. How the source made its calls: active means hit-call score of the fitted dose curve at least 0.9, where 1 is the maximum; inconclusive means response in the unintended direction; inactive means score below 0.9.

Data on 3 molecules can be found in PubChem BioAssay (EPA / NIEHS).

As usually defined, the AC50 is the concentration giving half of the maximal activity seen.

Chain of rat Vasopressin 1 Receptor (V1), Avpr1a (gene 25107) (P30560 whole entry, looked up): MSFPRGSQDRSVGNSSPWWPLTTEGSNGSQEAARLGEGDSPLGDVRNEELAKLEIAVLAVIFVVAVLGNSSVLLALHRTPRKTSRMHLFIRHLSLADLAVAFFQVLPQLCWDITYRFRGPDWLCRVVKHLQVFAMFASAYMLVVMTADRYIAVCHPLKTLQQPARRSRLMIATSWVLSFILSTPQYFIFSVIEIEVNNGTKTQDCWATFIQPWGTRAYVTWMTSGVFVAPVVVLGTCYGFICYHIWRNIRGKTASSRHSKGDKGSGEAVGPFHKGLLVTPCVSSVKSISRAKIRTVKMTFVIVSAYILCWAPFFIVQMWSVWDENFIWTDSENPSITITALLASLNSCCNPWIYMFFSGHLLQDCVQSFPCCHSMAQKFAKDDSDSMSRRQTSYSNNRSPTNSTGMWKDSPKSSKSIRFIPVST
Chain of human Neonicotinoid receptor (NNR), CHRNA2 (gene 1135) (Q15822 whole entry, looked up): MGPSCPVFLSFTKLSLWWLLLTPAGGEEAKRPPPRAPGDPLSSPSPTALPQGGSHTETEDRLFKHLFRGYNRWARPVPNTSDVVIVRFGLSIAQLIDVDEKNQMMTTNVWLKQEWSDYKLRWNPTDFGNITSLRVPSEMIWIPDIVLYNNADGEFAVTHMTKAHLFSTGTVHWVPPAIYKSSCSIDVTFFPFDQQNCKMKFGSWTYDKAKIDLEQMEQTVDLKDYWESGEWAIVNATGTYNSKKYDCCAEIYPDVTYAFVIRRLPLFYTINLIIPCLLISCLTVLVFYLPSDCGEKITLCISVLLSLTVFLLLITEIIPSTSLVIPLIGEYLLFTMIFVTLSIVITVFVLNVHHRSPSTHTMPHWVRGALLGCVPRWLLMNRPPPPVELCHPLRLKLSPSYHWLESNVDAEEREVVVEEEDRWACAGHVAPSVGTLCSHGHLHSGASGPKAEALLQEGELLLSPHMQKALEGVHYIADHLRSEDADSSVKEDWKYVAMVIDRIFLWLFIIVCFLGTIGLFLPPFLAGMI
Chain of rat Glutamate Metabotropic Receptor 5 (MGluR5), Grm5 (gene 24418) (P31424 whole entry, looked up): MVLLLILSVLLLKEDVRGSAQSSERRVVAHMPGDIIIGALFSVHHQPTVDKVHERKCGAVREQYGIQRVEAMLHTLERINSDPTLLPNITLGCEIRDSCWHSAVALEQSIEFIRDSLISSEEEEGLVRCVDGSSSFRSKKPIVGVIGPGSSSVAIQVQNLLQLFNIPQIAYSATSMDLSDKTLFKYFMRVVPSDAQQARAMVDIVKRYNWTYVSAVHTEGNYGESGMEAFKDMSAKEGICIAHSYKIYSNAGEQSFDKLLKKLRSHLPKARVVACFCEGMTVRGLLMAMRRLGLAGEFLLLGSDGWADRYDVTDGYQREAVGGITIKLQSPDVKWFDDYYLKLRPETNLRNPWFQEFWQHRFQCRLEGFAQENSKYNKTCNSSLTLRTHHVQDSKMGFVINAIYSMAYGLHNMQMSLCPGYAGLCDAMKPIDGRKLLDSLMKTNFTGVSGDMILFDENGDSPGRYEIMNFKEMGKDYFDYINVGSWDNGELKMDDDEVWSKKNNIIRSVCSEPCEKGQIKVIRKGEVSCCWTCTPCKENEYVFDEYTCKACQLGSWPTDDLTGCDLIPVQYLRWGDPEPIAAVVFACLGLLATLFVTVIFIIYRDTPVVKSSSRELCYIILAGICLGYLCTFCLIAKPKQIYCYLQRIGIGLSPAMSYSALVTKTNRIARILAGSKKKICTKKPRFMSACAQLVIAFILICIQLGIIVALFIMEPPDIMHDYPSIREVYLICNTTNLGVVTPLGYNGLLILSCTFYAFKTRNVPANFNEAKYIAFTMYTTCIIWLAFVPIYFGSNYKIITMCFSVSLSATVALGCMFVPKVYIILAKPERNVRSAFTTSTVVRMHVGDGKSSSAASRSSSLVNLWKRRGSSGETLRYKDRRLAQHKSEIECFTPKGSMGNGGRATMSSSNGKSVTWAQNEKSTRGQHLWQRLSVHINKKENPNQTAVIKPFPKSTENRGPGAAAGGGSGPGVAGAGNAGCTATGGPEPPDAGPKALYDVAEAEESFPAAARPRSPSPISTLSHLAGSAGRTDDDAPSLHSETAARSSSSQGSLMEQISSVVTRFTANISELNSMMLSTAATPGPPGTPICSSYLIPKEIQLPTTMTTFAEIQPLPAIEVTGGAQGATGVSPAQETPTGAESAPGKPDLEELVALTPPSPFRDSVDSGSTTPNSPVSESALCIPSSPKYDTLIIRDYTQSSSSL

As for `CCCCOC(=O)c1ccccc1C(=O)OCCCC`, the molecule was classed as inactive in experiment [1].

For the molecule `Cc1ccc(-c2c(Cl)nc(C#N)n2S(=O)(=O)N(C)C)cc1`, the AC50 in experiment [2] was 1.21 µM (active).

For `CO/C=C(/C(=O)OC)c1ccccc1Oc1cc(Oc2ccccc2C#N)ncn1`, the AC50 in experiment [3] is 26.4 µM (active).
